# Laboratory results as given in PubChem BioAssay (EPA / NIEHS).
# Results filed as inconclusive are left out. A structure can be active in one record and inactive in another. The source made the active and inactive calls. Rule for the calls, unless noted: active = hit-call score of the fitted dose curve at least 0.9, where 1 is the maximum; inactive = score below 0.9.
# How the values were obtained:
# [1] = TAMU_HCS_1.5hr_SingleDonor1434_Cytotoxicity: Cytotoxicity Assessment using High-content Screening (HCS) Fluorescent Imaging for the Texas A&M University (TAMU) 1.5-hr Human Induced Pluripotent Stem Cell (iPSC)-derived Cardiotoxicity Assay (AID 2284234; active = hit-call score of the fitted dose curve at least 0.9, where 1 is the maximum)
# Procedure, shortened: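 Nuclear counts from Hoechst 33342 imaging define cytotoxicity here, with EC10 (10% cell-count loss relative to DMSO) as point of departure. iPSC cardiomyocytes received 0.2-100 uM test chemical in 0.5% DMSO for 1.5 h at 37 C.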
# [2] = CCTE_Mundy_HCI_Cortical_NOG_BPCount: CCTE's Neurite Outgrowth Assay in rat cortical cells for Branch Point Count, Mundy Lab (AID 2284237);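 for AC50: branch points counted about two days after chemical exposure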
# Procedure, shortened: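 Measured 50.33 h after dosing, this morphology endpoint uses rat primary cortical cultures labelled for betaIII-tubulin. Branch points are quantified by high-content imaging, with DMSO as negative control and baseline.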
# [3] = CCTE_Mundy_HCI_hNP1_Casp3_7: CCTE's Caspase-Glo 3/7 Assay in human neuroprogenitor cells for Apoptosis, Mundy Lab (AID 2284240)
# Procedure, shortened: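 Apoptosis is scored by activated caspase-3/7 luminescence in WA09-derived neural progenitor cells, measured 26.5 h after chemical dosing. Values represent gain of signal relative to DMSO vehicle.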
# [4] = CCTE_Mundy_HCI_hNP1_CellTiter: CCTE's Cell Titer-Glo 2 Assay in human neuroprogenitor cells for Viability, Mundy Lab (AID 2284241; active = hit-call score of the fitted dose curve at least 0.9, where 1 is the maximum;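 for AC50: a hit is a drop in ATP luminescence versus DMSO meaning reduced viability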)
# Procedure, shortened: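 Human neural progenitor cells (hNP1, WA09-derived) were plated on poly-L-ornithine/laminin and grown 40 to 44 hours at 37 °C, 5% CO2 before chemical addition. Twenty-four hours later, ATP was measured by CellTiter-Glo luminescence; loss of signal versus DMSO indicates reduced viability.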
# [5] = CCTE_Mundy_HCI_Cortical_Synap_Neur_Matur_NeuronCount: CCTE's Synaptogenesis and Neurite Maturation Assay in rat cortical cells for Neuron Count, Mundy Lab (AID 2284242; active = hit-call score of the fitted dose curve at least 0.9, where 1 is the maximum;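 for AC50: hits reduce neuron count versus DMSO baseline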)
# Procedure, shortened: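 Measured at DIV 12: fluorescently labelled neurons (Hoechst nuclei, MAP2) in rat primary cortical cultures, counted by high-content imaging. AraC suppressed glia from DIV 5; DMSO served as negative control.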
# [6] = UKN4_HCS_LUHMES_cell_viability: Viability Assessment in the University of Konstanz (UKN) Leist Lab Neurite Outgrowth Assay in human LUHMES cells (UKN4) (AID 2284232)
# Procedure, shortened: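 Measured in replated, 2-day-differentiated LUHMES cells treated 24 h; stained 30 min with H-33342 and calcein-AM before high-content imaging.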
# [7] = UKN2_HCS_IMR90_cell_viability: Viability Assessment in the University of Konstanz (UKN) Leist Lab Neural Crest Cell Migration Assay in human induced IMR90 Pluripotent Stem Cells (UKN2) (AID 2284233);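 note: cells exposed to compound for 24 h after a 24 h migration phase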
# Procedure, shortened: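 After calcein-AM/Hoechst staining, viability is quantified by high-content fluorescence imaging, relative to DMSO, in iPSC (IMR90)-derived neural crest cells. Exposure lasts 24 h, starting after a 24 h migration period on PLO/laminin/fibronectin coating.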
# [8] = CCTE_Mundy_HCI_Cortical_NOG_NeuronCount: CCTE's Neurite Outgrowth Assay in rat cortical cells for Neuron Count, Mundy Lab (AID 2284236; active = hit-call score of the fitted dose curve at least 0.9, where 1 is the maximum;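 note: neurons counted by imaging betaIII-tubulin and Hoechst stained cortical cells; cells exposed to compound for about 48 hours before fixation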)
# Procedure, shortened: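 Read-out: neuron number by high-content imaging of betaIII-tubulin (Alexa Fluor-488) and Hoechst-labelled rat primary cortical cells.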
# [9] = read-out: Secreted IgG (sIgG), gene 3500; assay: BSK_BT_sIgG: BioMAP Diversity Plus: BT Assay for Secreted IgG (sIgG) Biomarker Activity (AID 2284226); details: primary human B cells with PBMC
# Procedure, shortened: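 In this multiplexed co-culture system, ELISA quantifies sIgG 24 h post-treatment. Endpoint analysis uses positive fitting direction, DMSO negative control.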
# [10] = BSK_BT_Bcell_Proliferation: Viability Assessment in the BioMAP Diversity Plus: BT Assay for B cell Proliferation (AID 2284227); details: primary human B cells with PBMC
# Procedure, shortened: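 Using a human primary B cell–PBMC co-culture, the assay measures total protein by sulforhodamine B absorbance as a gauge of proliferation after 72 h. Analysis followed the positive fitting direction with DMSO as baseline.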
# [11] = read-out: Interleukin 6 (IL6), IL6 (gene 3569); assay: BSK_BT_xIL6: BioMAP Diversity Plus: BT Assay for Interleukin 6 (IL6) Biomarker Activity (AID 2284228); details: primary human B cells with PBMC
# Procedure, shortened: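 Human B cell/PBMC co-culture; secreted IL-6 quantified by Luminex xMAP 24 h after chemical dosing, fitted relative to DMSO. Parallel PBMC viability by Alamar Blue after 1 h pretreatment, 20 ng/mL SEB and TSST-1, 90 h incubation.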
# [12] = read-out: Interleukin 17A (IL17A), IL17A (gene 3605); assay: BSK_BT_xIL17A: BioMAP Diversity Plus: BT Assay for Interleukin 17A (IL17A) Biomarker Activity (AID 2284229); details: primary human B cells with PBMC
# Procedure, shortened: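 Co-culture of human B cells and PBMC, dosed for 24 h in 96-well format. Secreted IL-17A measured with Luminex xMAP; gain-direction fitting against DMSO as baseline.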
# [13] = read-out: Tumor necrosis factor (Homo sapiens) (UniProt P01375); assay: BSK_BT_xTNFa: BioMAP Diversity Plus: BT Assay for Tumor necrosis factor alpha (TNF-alpha) Biomarker Activity (AID 2284230); details: primary human B cells with PBMC
# Procedure, shortened: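 Endpoint derived in the positive direction versus DMSO vehicle. Cells: B cells together with PBMC, exposed 24 h before TNF-alpha in the medium was read on the Luminex xMAP platform.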
# [14] = read-out: Vascular cell adhesion molecule 1 (VCAM1), VCAM1 (gene 7412); assay: BSK_MyoF_VCAM1: BioMAP Diversity Plus: MyoF Assay for Vascular cell adhesion molecule 1 (VCAM1) Biomarker Activity (AID 2284231); details: primary human lung fibroblasts
# Procedure, shortened: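 Primary human lung fibroblasts (BioMAP MyoF system) dosed with chemical, VCAM-1 measured by ELISA 24 hours later. Fitted in the positive direction against DMSO; parallel SRB staining assessed cytotoxicity.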
# [15] = read-out: Collagen I, COL1A1 (gene 1277); assay: BSK_MyoF_CollagenI: BioMAP Diversity Plus: MyoF Assay for Collagen I Biomarker Activity (AID 2284238); details: primary human lung fibroblasts
# Procedure, shortened: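 Primary human lung fibroblasts (MyoF system) treated 24 h; Collagen I quantified by ELISA and fitted in positive direction against DMSO. Parallel SRB total-protein staining assessed overt cytotoxicity.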
# [16] = read-out: Collagen III, COL3A1 (gene 1281); assay: BSK_MyoF_CollagenIII: BioMAP Diversity Plus: MyoF Assay for Collagen III Biomarker Activity (AID 2284239); details: primary human lung fibroblasts
# Procedure, shortened: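 Primary human lung fibroblasts (BioMAP MyoF system) exposed 24 h. Collagen III measured by ELISA; positive-direction fit relative to DMSO.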
# [17] = read-out: Interleukin 17F (IL17F), IL17F (gene 112744); assay: BSK_BT_xIL17F: BioMAP Diversity Plus: BT Assay for Interleukin 17F (IL17F) Biomarker Activity (AID 2284243); details: primary human B cells with PBMC
# Procedure, shortened: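 Human PBMC co-cultured with B cells, compound exposure 24 h; secreted IL-17F quantified by Luminex xMAP, referenced to DMSO control. PBMC viability measured in parallel by Alamar Blue reduction.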
# [18] = read-out: Actin alpha 1 (ACTA1), ACTA1 (gene 58); assay: BSK_MyoF_ACTA1: BioMAP Diversity Plus: MyoF Assay for Actin alpha 1 (ACTA1) Biomarker Activity (AID 2284244); details: primary human lung fibroblasts
# Procedure, shortened: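 MyoF fibroblast system (human lung); a-SMA quantified via ELISA at 24 h; DMSO-normalised, gain-of-signal endpoint.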
# [19] = read-out: Interleukin 2 (IL2), IL2 (gene 3558); assay: BSK_BT_xIL2: BioMAP Diversity Plus: BT Assay for Interleukin 2 (IL2) Biomarker Activity (AID 2284245); details: primary human B cells with PBMC
# Procedure, shortened: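 Co-cultures of primary human B cells and PBMC are treated with chemical and sampled at 24 h. IL-2 secretion is quantified by Luminex xMAP, with DMSO-treated wells as baseline.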
# [20] = TAMU_PeakParms_SingleDonor1434_QT: Texas A&M University (TAMU) 1.5-hr Human Induced Pluripotent Stem Cell (iPSC)-derived Cardiomyocytes Calcium (Ca+2) Flux Assay for Cardiotoxicity: QT (decay-rise ratio) (AID 2284235; active = hit-call score of the fitted dose curve at least 0.9, where 1 is the maximum)
# Procedure, shortened: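 Decay/rise ratio of calcium-flux fluorescence scored after 90 min exposure (37C) of donor 1434 iPSC cardiomyocytes to 0.2–100 uM (0.5% DMSO). Beat-cessation and severe-notch points removed; POD is EC05, a 5% rise over DMSO.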
# Tumor necrosis factor (Homo sapiens), sequence (P01375 whole entry, looked up): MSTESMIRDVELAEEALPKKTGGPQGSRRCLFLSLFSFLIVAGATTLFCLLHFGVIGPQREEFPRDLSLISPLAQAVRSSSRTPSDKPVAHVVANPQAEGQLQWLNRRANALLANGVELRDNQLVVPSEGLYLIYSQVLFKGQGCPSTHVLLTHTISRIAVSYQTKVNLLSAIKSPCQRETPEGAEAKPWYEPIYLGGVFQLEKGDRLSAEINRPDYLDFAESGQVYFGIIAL
structure (smiles),measurement,setting,value
CNC(=O)Oc1cccc2ccccc12,outcome,[1],inactive
same,outcome,[2],inactive
same,outcome,[3],inactive
same,outcome,[4],inactive
same,AC50,[5],22.9 µM (active)
CCOP(=O)(OCC)Oc1nc(Cl)c(Cl)cc1Cl,AC50,[6],65.1 µM (active)
same,AC50,[7],3.19 µM (active)
same,outcome,[8],inactive
same,outcome,[2],inactive
same,AC50,[3],50 µM (active)
same,outcome,[3],inactive
same,outcome,[4],inactive
same,outcome,[5],inactive
O=C(Nc1ccccc1-c1ccc(Cl)cc1)c1cccnc1Cl,outcome,[7],inactive
same,outcome,[8],inactive
same,outcome,[2],inactive
same,outcome,[3],inactive
same,outcome,[4],inactive
CCNC(=O)NC(=O)C(C#N)=NOC,outcome,[8],inactive
same,outcome,[2],inactive
same,outcome,[3],inactive
same,outcome,[4],inactive
N#CN=C1SCCN1Cc1ccc(Cl)nc1,outcome,[2],inactive
same,outcome,[3],inactive
same,outcome,[4],inactive
CS(=O)(=O)c1ccc(C(=O)C2C(=O)CCCC2=O)c([N+](=O)[O-])c1,outcome,[7],inactive
same,outcome,[2],inactive
same,outcome,[3],inactive
same,outcome,[4],inactive
COCC(C)N(C(=O)CCl)c1c(C)csc1C (configuration not stated),AC50,[9],13.5 µM (active)
same,outcome,[10],inactive
same,outcome,[11],inactive
same,AC50,[12],20 µM (active)
same,outcome,[13],inactive
same,AC50,[14],20 µM (active)
same,AC50,[15],17.3 µM (active)
same,AC50,[16],26.2 µM (active)
same,AC50,[17],23.8 µM (active)
same,AC50,[18],30.9 µM (active)
same,outcome,[19],inactive
CS(=O)(=O)c1cc(C(F)(F)F)ccc1C(=O)c1cnoc1C1CC1,outcome,[7],inactive
same,AC50,[8],9.92 µM (active)
same,outcome,[2],inactive
same,outcome,[3],inactive
same,outcome,[4],inactive
CCSC(=O)N1CCCCCC1,outcome,[7],inactive
same,outcome,[8],inactive
same,outcome,[2],inactive
same,outcome,[3],inactive
same,outcome,[4],inactive
same,outcome,[5],inactive
Cc1c(COC(=O)[C@@H]2[C@H](/C=C(\Cl)C(F)(F)F)C2(C)C)cccc1-c1ccccc1,outcome,[7],inactive
same,AC50,[8],21.2 µM (active)
same,AC50,[2],25.9 µM (active)
same,AC50,[3],10.3 µM (active)
same,AC50,[4],9.1 µM (active)
same,AC50,[5],2.95 µM (active)
CC1(C)C(C=C(Cl)Cl)C1C(=O)OC(C#N)c1cccc(Oc2ccccc2)c1 (configuration not stated),outcome,[2],inactive
same,outcome,[3],inactive
same,outcome,[4],inactive
same,outcome,[5],inactive
CN/C(=N\[N+](=O)[O-])NCc1cnc(Cl)s1,outcome,[8],inactive
same,outcome,[2],inactive
same,outcome,[3],inactive
same,outcome,[4],inactive
CO/N=C(/C1=NOCCO1)c1ccccc1Oc1ncnc(Oc2ccccc2Cl)c1F,outcome,[7],inactive
same,AC50,[8],10.9 µM (active)
same,AC50,[2],2.55 µM (active)
same,AC50,[3],90 µM (active)
same,AC50,[5],1.52 µM (active)
CC(C)(C)C(=O)C(Oc1ccc(Cl)cc1)n1cncn1 (configuration not stated),outcome,[7],inactive
same,outcome,[8],inactive
same,AC50,[2],33.2 µM (active)
same,outcome,[3],inactive
same,outcome,[4],inactive
same,AC50,[5],11 µM (active)
O=C1C2CC=CCC2C(=O)N1SC(Cl)(Cl)Cl (configuration not stated),AC50,[1],84.7 µM (active)
same,outcome,[20],inactive
C=C(C)CN(CC)c1c([N+](=O)[O-])cc(C(F)(F)F)cc1[N+](=O)[O-],AC50,[7],121 µM (active)
same,AC50,[8],50 µM (active)
same,AC50,[2],50 µM (active)
same,AC50,[3],77.5 µM (active)
same,AC50,[4],31.5 µM (active)
same,AC50,[5],8.46 µM (active)
COC(=O)N(C(=O)N1CO[C@@]2(C(=O)OC)Cc3cc(Cl)ccc3C2=N1)c1ccc(OC(F)(F)F)cc1,AC50,[7],33.1 µM (active)
same,outcome,[2],inactive
same,outcome,[3],inactive
same,outcome,[4],inactive
COP(=O)(OC)O/C(C)=C/C(=O)N(C)C,outcome,[2],inactive
same,outcome,[3],inactive
same,outcome,[5],inactive
COP(=S)(OC)SCn1nnc2ccccc2c1=O,outcome,[6],inactive
same,AC50,[7],32.2 µM (active)
same,outcome,[8],inactive
same,outcome,[2],inactive
same,outcome,[3],inactive
same,outcome,[4],inactive
CCN(CC)c1nc(C)cc(OP(=S)(OC)OC)n1,AC50,[8],80.8 µM (active)
same,AC50,[2],90.6 µM (active)
same,AC50,[3],75.1 µM (active)
same,AC50,[4],71.4 µM (active)
same,AC50,[5],9.92 µM (active)
